Source: PubChem BioAssay (NCI)
Compounds without any hit were thinned out: in the full panel of roughly 83,000, 20% have a hit.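 Cells were grown in 96-well plates and exposed to the test compound at a single concentration for 48 hours; results are reported as percent growth, with values below 10 considered active.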 Activity calls are given as the source filed them.

Test system: NCI-H226 lung
Experiment: NCI-60 one-dose screen, 48 h (100 = growth as untreated, 0 = no growth, -100 = all killed)
Conditions: 10 µM unless noted

| Compound | growth |
| --- | --- |
| CCOC(=O)c1ccccc1-c1c2ccc(=[N+](C)C)cc-2oc2cc(N(C)C)ccc12 | 19.5% (inactive) |
| O=C(Nc1ncc(Cc2cc(C(F)(F)F)ccc2Cl)s1)c1cccs1 | 76.5% (inactive) |
| Clc1ccccc1-c1cnn2cc(-c3ccccc3)cnc12 | 83.2% (inactive) |
| NC1(CO)COC(c2ccccc2)OC1 (centres undefined) | 103% (inactive) |
| COc1cc(OC)cc(-c2ccc(-c3ccc(C(=N)N)o3)o2)c1 | 84.8% (inactive) |
| CN1CCN(Cc2ccc(NC(=O)c3cncc(C#Cc4cnc5ccc(Cl)nn45)c3)cc2C(F)(F)F)CC1 | -58.3% (active) |
| NS(=O)(=O)c1ccc(NC(=O)/C(=C\c2ccc(Cl)cc2Cl)NC(=O)c2ccccc2)cc1 | 103% (inactive) |
| C/C=C(/C)n1cnc2c(Nc3ccccn3)nc(Cl)nc21 | 102% (inactive) |
| CS(=O)(=O)Nc1cc(-c2ccc3ncc(C#N)c(Nc4ccc(F)c(Cl)c4)c3c2)cnc1Cl | -0.649% (active) |
| CNC(=O)c1cc(Oc2cccc3nc(NC(=O)Nc4cc(C(F)(F)F)ccc4Cl)ccc23)ccn1 | 99.1% (inactive) |
| CN1CCN(Cc2ccc(NC(=O)c3cncc(C#Cc4cnc(N)c5ccc(F)cc45)c3)cc2C(F)(F)F)CC1 | 28.2% (inactive) |
| CCN1CCN(CC(=O)Nc2nc3ccc(NCc4ccc(F)cc4)cc3s2)CC1 | 90.9% (inactive) |
| COc1ccc(NC(=O)Nc2ccc(OCCCCCC(=O)NO)cc2)cc1 | 100% (inactive) |
| CNC1=CC(=O)c2c(C(=O)OC)c(C)[n+]([O-])c(C)c2C1=O | 82.1% (inactive) |
| Nc1nc(NC(=O)Nc2ccc(C(=O)O)cc2)nn1-c1ccc(S(N)(=O)=O)cc1 | 92.1% (inactive) |
| O=C(CCCCCCN1CC(=O)N2[C@H](c3ccc(Cl)cc3)c3[nH]c4ccccc4c3C[C@@H]2C1=O)NO | 84.1% (inactive) |
| CC(=O)OC[C@]12CC[C@@H]([C@@H](C)c3nnc(-c4ccncc4)o3)[C@@H]1[C@H]1CC[C@@H]3[C@@]4(C)CC[C@H](OC(C)=O)C(C)(C)[C@@H]4CC[C@@]3(C)[C@]1(C)CC2 | 60.6% (inactive) |
| Cc1ccc(C(=O)Nc2cccc(C#Cc3cccc4[nH]nc(N)c34)c2)cc1C(F)(F)F | 55.8% (inactive) |
| CCCCNC(=O)Oc1ccc(/C(=C(/C)Cc2ccc(OC)cc2)c2ccc(OCCN3CCCCCC3)cc2)cc1 | 101% (inactive) |
| Cc1ccc2nc(/C(C#N)=C(/CCCO)NC(Cc3ccccc3)C(=O)OCc3ccccc3)[nH]c(=O)c2c1 (centres undefined) | 103% (inactive) |

| Compound | growth |
| --- | --- |
| O=C1/C(=C2\SC(=S)N(C3CC3)C2=O)SC(=S)N1C1CC1 | 95.5% (inactive) |
| CC1=CC(c2ccco2)=C2C(N)=NNC2N1 (centres undefined) | 95.7% (inactive) |
| Nc1nc2c(c3ncccc13)C(c1cccc(Cl)c1)Cc1ncccc1-2 (centres undefined) | 75.8% (inactive) |
| O=C(O)c1ccc(-c2ccc(/C=N/Nc3nc(Nc4ccccc4)nc(N4CCCCC4)n3)o2)cc1 | 92.4% (inactive) |
| COC(=O)c1c2c(c(C)[n+]([O-])c1C)C(=O)C(NCc1cccc(Cl)c1)=CC2=O | 79.8% (inactive) |
| Fc1ccc(Cn2cc(CSc3nc4ccccc4o3)nn2)cc1 | 92.8% (inactive) |
| CC1CCN(C(=O)CCCl)c2ccccc21 (centres undefined) | 105% (inactive) |
| CC1CCN(C(=S)SCC(=O)NC(=O)c2ccccc2)CC1 | 109% (inactive) |
| CCOc1ccc(-n2nc(C(=O)NCc3ccccc3OC)nc2-c2cc(OC)c(OC)c(OC)c2)cc1 | 62.5% (inactive) |
| COc1ccc(C(=O)N2c3ccccc3Sc3ccccc32)c(C(F)(F)F)c1 | 13.1% (inactive) |
| O=C(N=Nc1c(O)[nH]c2ccccc12)Nc1ccc(F)cc1 | 91.7% (inactive) |
| O=C(O)c1cn(C2CC2)c2cc(N3CCN(C(=O)Nc4nc(-c5ccc(Br)cc5)cs4)CC3)c(F)cc2c1=O | 18.9% (inactive) |
| CCN1C(=O)N(CC)C2C1NN=c1s/c(=C\c3ccc(C(F)(F)F)cc3)c(=O)n12 (centres undefined) | 60.8% (inactive) |
| Cc1ccc(C(=O)c2ccc(CC(=O)N=Nc3c(O)[nH]c4ccc(Br)cc34)n2C)cc1 | 77.9% (inactive) |
| Cc1ccc(Cl)cc1NC(=O)c1sc2nc3c(cc2c1N)C(=O)CCC3 | 88.3% (inactive) |
| Clc1ccc(-c2cc(-c3ccccc3)nc(NCCNc3ccnc4cc(Cl)ccc34)n2)cc1 | 78.5% (inactive) |
| N#C/C(=C\c1cn(Cc2ccccc2)c2ccccc12)C(=O)Nc1ncc(Cc2ccccc2Cl)s1 | -33.6% (active) |
| CC/C=C\C[C@H](O)C/C=C1/C(=O)C=C[C@@H]1C/C=C\CCCC(=O)O | 83.1% (inactive) |
| C#Cc1cccc(Nc2nc(C)nc3cc(NC(=O)CCl)ccc23)c1 | -28.1% (active) |
